# Screening results from PubChem BioAssay.
# HTR5A ag ctr – HTR5A agonists in luminescence cell assay, primary screen, counter-screen for OPRM1-OPRD1 heterodimer agonist project, full-deck HTS. 5-hydroxytryptamine receptor 5A (Homo sapiens), P47898. activation, % at 9.3 µM. 340,000 tested, 0.61% active. cell-based; in the data active = activation mostly above about 9.5%, no sharp cut-off; inactive = mostly below about 7.6%;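 note: 0% = cells with vehicle only and 100% = reference agonist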
# OPRM1-OPRD1 ag – agonists of OPRM1-OPRD1 heterodimerization, primary screen, cell-based, luminescence | 340,000 tested, 0.3% active | cells | activation, % at 9.3 µM | AID 504326, 2011; in the data active = activation above about 18%;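 note: 0% = vehicle-treated cells and 100% = reference agonist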
# HTR5A inv ag – HTR5A inverse agonists in luminescence cell assay, primary screen, counter-screen for OPRM1-OPRD1 heterodimer inverse agonist project, full-deck HTS; inhibition, % at 9.3 µM; 340,000 tested, 0.083% active; AID 504634, 2011; HTR5A cell line, inverse agonism; 5-hydroxytryptamine receptor 5A (Homo sapiens), P47898; in the data active = inhibition mostly above about 23%, no sharp cut-off; inactive = mostly below about 18%;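 note: 0% = cells with DMSO and 100% = no-cell wells with DMSO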
# OPRM1-OPRD1 inv – inverse agonists of MOR-DOR heterodimerization, primary screen, cell-based, luminescence; 340,000 tested, 0.21% active; Mu-type opioid receptor (Homo sapiens) + Delta-type opioid receptor (Homo sapiens), …; inhibition, % at 9.3 µM; AID 504357, 2011; cell-based MOR-DOR heterodimer luminescence, inverse agonism; in the data active = inhibition above about 22%, passing the limit was not always enough;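 note: 0% = cells with DMSO and 100% = wells without cells with DMSO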
# Active calls of the source: *. Compounds with a hit are over-represented: about 1.1% of the library has one in this group of screens.
SMILES,HTR5A ag ctr,OPRM1-OPRD1 ag,HTR5A inv ag,OPRM1-OPRD1 inv
COc1cc(C(=O)O/N=C(\N)c2ccc([N+](=O)[O-])cc2)cc(OC)c1OC,4,10,-11,-74
COc1cccc(NC(=O)CSCC(=O)Nc2ccccc2)c1,-3,-2,-6,8
N#C/C(=C(/O)c1ccco1)c1nc2ccccc2[nH]1,11*,-2,-28,12
CC1CN(c2ncnc3c2c(-c2ccccc2)cn3-c2ccc(F)cc2)CC(C)O1 (stereo unspecified),-21,-13,77*,62*
O=C(NCc1ccccc1Cl)c1ccc[nH]1,13*,-1,1,7
COc1ccc(CC(=O)Nc2ccc(-c3nc4cc(C)ccc4o3)c(O)c2)cc1OC,14*,1,5,-3
O=C1C(=C(I)I)c2ccccc2-c2ccccc21,9,41*,-35,-202
COc1ccc(NC(=O)c2nnn(CC(=O)Nc3ccc4c(c3)OCO4)c2N)c(OC)c1,-1,-1,-5,5
Cn1c(=NC(=O)CCl)sc2ccccc21,57*,47*,-78,-274
Cc1ccc(C(=O)NCC(=O)NCC(=O)OCC(=O)c2ccc(F)cc2)cc1,-1,-1,-6,8
CCN(CC(=O)Nc1ccc(NC(C)=O)cc1)C(=O)c1ccc(=O)[nH]c1,3,-3,4,16
COC(=O)[C@@H]1[C@@H](C#N)C2(c3ccccc3-c3ccccc32)N(c2ccc(Cl)cc2)N1C#N,8.7*,10,-9,-52
Cc1cccc(-c2nnc(SC(C)C(=O)N3CCOCC3)o2)c1 (stereo unspecified),8,-2,6,9
COC(=O)c1c(NC(=O)CSc2n[nH]c(N)n2)sc(C)c1C,-1,-1,0,8
CCCCOc1ccc(CSCCNC(=S)Nc2ccccc2)cc1,14*,2,-13,-12
O=C(NCc1cccs1)C1CCN(S(=O)(=O)c2cccc3cccnc23)CC1,14*,0,-41,1
COCC(C)N=C1NN=C(c2cc(C)n(Cc3ccccc3Cl)c2C)CS1 (stereo unspecified),-3,1,6,-7
O=C(NC1CCCC(C(F)(F)F)C1)c1ccc([N+](=O)[O-])o1 (stereo unspecified),14*,5,-19,-18
O=C(Nc1ccccc1F)c1ccc(Br)o1,13*,-3,13,16
CCN(CC)S(=O)(=O)c1ccc(NC(=O)Nc2cccc(C(F)(F)F)c2)cc1,13*,6,13,-31
Cc1ccc(NC(=O)CN(CCc2ccccc2)S(C)(=O)=O)cc1,-1,4,4,-20
Cc1c(NCc2cc(Cl)cc(Cl)c2O)c(=O)n(-c2ccccc2)n1C,-3,0,4,-1
CS(=O)(=O)c1ncc(Cl)c(C(=O)Nc2ccc(OC(F)F)cc2)n1,-3,-7,10,35*
COc1cccc(CNC(=O)C2CCN(c3nnc(N4CCCC4=O)s3)CC2)c1,13*,-1,-8,5
CC1CCCC(C)N1NC(=O)Cc1ccccc1 (stereo unspecified),9.7*,0,-26,-4
SMILES,HTR5A ag ctr,OPRM1-OPRD1 ag,HTR5A inv ag,OPRM1-OPRD1 inv
Cc1ccc(-n2nc3c(c2NC(=O)c2ccc4c(c2)OCO4)CS(=O)(=O)C3)cc1C,4,-1,3,5
CCCCOc1ccc(-c2c(C(=O)Nc3ccccc3)c(C)[nH]c(=S)c2C#N)cc1,14*,3,-35,-23
O=C(c1ccc(Cl)c(S(=O)(=O)NCc2ccco2)c1)N1CCN(c2ccccc2F)CC1,13*,-2,-86,10
COc1ccc(-n2cc(-c3ccccc3)c3c(NN4CCOCC4)ncnc32)cc1,0,0,-3,-1
O=C(c1ccc(Cn2c(=O)[nH]c3ccccc3c2=O)cc1)N1CCN(c2ccccn2)CC1,12,0,-36,2
Cc1ccc(C(NC(=O)Nc2ccccn2)C(Cl)(Cl)Cl)cc1F (stereo unspecified),12*,6,-16,-51
O=C(NNC(=S)NC(=O)c1ccc(F)cc1)c1ccncc1,0,-5,0,24
O=C(COc1cccc2ccccc12)Nc1cc(Cl)ccc1C(=O)O,7,-2,-27,14
CCOc1ccc(Cn2nnc(C(=O)Nc3cc(OC)cc(OC)c3)c2N)cc1,1,3,-3,-13
COC(=O)C1=C(C)N(C)C(=O)/C1=C\c1ccco1,5,-1,13,5
